GLP1R cytotox = cytotoxic in the GLP-1 receptor inverse agonist counter-screen; HEK293 cAMP-luciferase reporter cells, luminescence, 24 h; Potency, µM (doses to about 38.3 µM), for the others: at the highest dose activity change, negative = inhibition, usual class: inhibitors; hit rate 0.13% among 410,000; AID 624418;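 note: loss of luciferase light is scored as toxicity; % is set by controls: 0 for no effect and ±100 for the full control effect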
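Cells in DMEM/10% Nu serum/1% pen-strep, 1536-well format. Pre-incubated 12 h, dosed with 23 nL compound, incubated a further 24 h. Luciferase detection, 12 min at room temp, luminescence.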
PTHR1 ag = agonists of human PTHR1 parathyroid hormone receptor. Q03431. HEK293 GP2 PTHR1 cells, GloSensor cAMP luminescence, 1 h. Potency, µM (top dose mostly 115 µM), without a hit: at the top dose activation, actives largely listed as activators. hit rate 0.075% among 410,000. AID 743266; note: nearly all actives have a fitted effect of over 55% in size
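HEK-293-derived GP2 cells expressing PTHR1 and a GloSensor cAMP reporter, 3,000/well, plated overnight, given luciferin plus IBMX (each 0.5 mM as added) for 1 h at 37 °C, then compound for 1 h at 37 °C. Luminescence was read after 15 min at room temperature.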
GLP1R ag = GLP-1 receptor (human) agonism; HEK293 GLP-1R CRE-luciferase, luminescence, 4-6 h; cells express a hypersensitive GLP-1R form; Potency, µM (doses to about 45.6 µM), without a hit: top-dose activation, actives largely listed as activators; P43220; hit rate 0.007% among 380,000; note: % of control where 0% means no effect
Target sequence (P43220 whole entry, looked up): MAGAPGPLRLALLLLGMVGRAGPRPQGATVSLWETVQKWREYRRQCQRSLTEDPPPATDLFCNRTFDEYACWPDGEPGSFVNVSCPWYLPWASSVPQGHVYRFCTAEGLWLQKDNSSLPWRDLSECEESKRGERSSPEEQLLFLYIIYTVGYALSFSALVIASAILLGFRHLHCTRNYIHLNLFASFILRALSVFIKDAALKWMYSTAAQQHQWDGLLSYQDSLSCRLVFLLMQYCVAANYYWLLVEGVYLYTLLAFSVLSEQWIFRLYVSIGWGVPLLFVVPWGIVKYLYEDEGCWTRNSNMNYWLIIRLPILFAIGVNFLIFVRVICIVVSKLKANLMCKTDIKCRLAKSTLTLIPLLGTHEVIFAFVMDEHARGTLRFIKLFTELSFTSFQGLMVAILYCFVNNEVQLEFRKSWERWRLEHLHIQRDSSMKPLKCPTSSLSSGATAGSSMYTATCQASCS
GLP1R inv ag = GLP-1 receptor (human) inverse agonism | hit rate 1.6% among 410,000 | Potency, µM (highest dose often 38.3 µM), without a hit: at the highest dose activity change, negative = inhibition, most hits filed as inhibitors | P43220 | HEK293 GLP-1R CRE-luciferase, luminescence, 24 h; GLP-1R form is constitutively active; note: % is set by controls: 0 for no effect and ±100 for the full control effect; nearly all actives have a fitted effect of over 55% in size
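Inverse agonists were sought by their lowering of basal cAMP reporter luciferase output in HEK293 cells stably carrying constitutively active human GLP-1R, after 24 h compound treatment.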
Active calls of the source: *; [ ] = remark or other dose. This is a sample that favours compounds with a hit; in the whole collection about 1.7% have one here. Calls come from the whole dose curve; as a rule, active = well fitted curve in the direction sought with a large enough effect; inconclusive = small, poorly fitted or top-dose-only effect, or another doubt; inactive = no such curve, though single readings can be large; an effect the other way counts as inactive or inconclusive. Potency is the fitted concentration of half-maximal effect.

Results for Cc1ccc(NC(=O)COC(=O)CNC(=O)c2cccs2)cc1S(=O)(=O)N1CCOCC1 ?
GLP1R cytotox: 4.0%; PTHR1 ag: -51.6%; GLP1R ag: -9.2%; GLP1R inv ag: 31.8%

Results for NC(N)=NCCCC(N)C(=O)O (configuration not stated) ?
GLP1R ag: -3.8%

How did CCNC(=O)CC1C(=O)N(c2ccccc2)C(=O)N1CCC(C)C (configuration not stated) do in these assays?
GLP1R cytotox: -2.6%; PTHR1 ag: -22.1%[57.5 µM]; GLP1R ag: -13.8%; GLP1R inv ag: 14.9%

What do the screens show for `O=c1cnc2ccccc2n1Cc1ccc(Br)cc1`?
GLP1R cytotox: inconclusive; PTHR1 ag: -24.7%; GLP1R ag: 24.9%; GLP1R inv ag: inconclusive

Results for CC(=O)Nc1ccc(CNc2nc(NC(C)C)nc3cc(-c4ccccc4)sc23)cc1 ?
GLP1R cytotox: inconclusive; PTHR1 ag: -37.0%; GLP1R ag: -13.3%; GLP1R inv ag: 11.2µM*

How did CC(C)N1[N]C(=C2C=c3cc(O)ccc3=N2)c2c(N)ncnc21 do in these assays?
GLP1R ag: 0.4%

How did Cc1ccc(S(=O)(=O)N(CC(=O)Nc2cccc([N+](=O)[O-])c2)C2CCCCC2)cc1 do in these assays?
GLP1R cytotox: -8.1%; PTHR1 ag: -4.4%[57.5 µM]; GLP1R ag: 0.0%; GLP1R inv ag: 11.2µM*

How did CCOc1ccccc1N=NC1C(=O)N(C(N)=S)N=C1C (configuration not stated) do in these assays?
GLP1R cytotox: inconclusive; PTHR1 ag: -8.5%; GLP1R ag: -1.8%; GLP1R inv ag: 0.891µM*

Results for COc1ccc(NC(=O)[C@H](Cc2c[nH]c3ccccc23)NC(=O)[C@@H]2Cc3ccccc3CN2)cc1 ?
GLP1R cytotox: -10.2%; PTHR1 ag: -13.6%; GLP1R ag: 0.5%; GLP1R inv ag: 5.62µM*

Results for Cc1ccc(C)c(OCCC(=O)NCCc2ccc(Cl)cc2)c1 ?
GLP1R cytotox: -6.4%; PTHR1 ag: -87.6%; GLP1R ag: 15.9%; GLP1R inv ag: 10µM*

Results for O=C(NN=C1CCCC1)c1[nH]c2ccc(Br)cc2c1-c1ccccc1 ?
GLP1R cytotox: inconclusive; PTHR1 ag: -11.3%; GLP1R ag: 25.6%; GLP1R inv ag: 5.01µM*

How did CCN1CCSc2ccc(C(=O)NCc3ccccc3Br)cc21 do in these assays?
GLP1R cytotox: 7.1%; PTHR1 ag: -31.7%; GLP1R ag: 1.5%; GLP1R inv ag: 10µM*

What do the screens show for `Cc1ccc(NC(=S)NC(=O)C2CC2)cc1Cl`?
GLP1R cytotox: inconclusive; PTHR1 ag: -14.8%; GLP1R ag: -5.6%; GLP1R inv ag: 10µM*

How did COc1cc(Cl)cc2c1Sc1ccccc1/C2=C/CCN(C)C do in these assays?
GLP1R cytotox: 10.9%; PTHR1 ag: -15.9%; GLP1R ag: 5.2%; GLP1R inv ag: inconclusive

Results for Cc1ccc(NC(=O)CCN2CC(C)OC(C)C2)cc1C (configuration not stated) ?
GLP1R cytotox: 2.6%; PTHR1 ag: -7.0%; GLP1R ag: -3.7%; GLP1R inv ag: 8.4%

How did COC(=O)c1cn(CC(=O)N2C(C)CCCC2C)c2ccccc12 (configuration not stated) do in these assays?
GLP1R cytotox: 9.5%; PTHR1 ag: -9.2%[57.5 µM]; GLP1R ag: -10.8%; GLP1R inv ag: inconclusive

Results for COc1cc(CN2CCCC(N3CCN(c4ccccc4C)CC3)C2)ccc1O (configuration not stated) ?
GLP1R cytotox: -13.0%; PTHR1 ag: -42.6%; GLP1R ag: 3.5%; GLP1R inv ag: inconclusive

What do the screens show for `COc1ccc(-c2csc(NC(=O)C3CCN(c4ncnc5sc(C)c(C)c45)CC3)n2)cc1OC`?
GLP1R cytotox: inconclusive; PTHR1 ag: -30.2%; GLP1R ag: 9.7%; GLP1R inv ag: 7.08µM*

Results for Cc1cc(NC(=O)COC(=O)C2CCN(S(=O)(=O)c3ccccc3)CC2)c([N+](=O)[O-])cc1C ?
GLP1R cytotox: 12.5%; PTHR1 ag: -0.3%; GLP1R ag: -4.9%; GLP1R inv ag: 51.5%

Results for COc1ccc(CCN(C(=O)C(F)(F)F)C(C(=O)NC2CCCCC2)c2cccs2)cc1 (configuration not stated) ?
GLP1R cytotox: -3.6%; PTHR1 ag: inactive; GLP1R ag: 4.6%; GLP1R inv ag: 6.31µM*

How did COc1ccccc1CC(=O)N(Cc1ccccc1)c1ccc(C)cc1 do in these assays?
GLP1R cytotox: -20.4%; PTHR1 ag: inactive; GLP1R ag: 11.8%; GLP1R inv ag: 8.91µM*

Results for Cc1ccc2ccc(C(Nc3ccccc3)c3ccc(Cl)cc3)c(O)c2n1 (configuration not stated) ?
GLP1R cytotox: -8.2%; PTHR1 ag: inactive; GLP1R inv ag: inconclusive

How did CCC(C)c1ccccc1NC(=O)COC(=O)c1ccc2[nH]c3c(c2c1)CCCC3 (configuration not stated) do in these assays?
GLP1R cytotox: 7.6%; PTHR1 ag: -29.9%; GLP1R ag: -8.5%; GLP1R inv ag: 5.62µM*

How did CCOC(=O)[C@]12CCCC=C1N(CCc1ccc(OC)c(OC)c1)C(=O)[C@H](CC(=O)N1CCSCC1)C2 do in these assays?
GLP1R cytotox: 0.2%; PTHR1 ag: inactive; GLP1R inv ag: 11.3%

What do the screens show for `CCOC(=O)C1=C(CN2CCN(c3ccccc3OC)CC2)NC(=O)NC1c1ccccc1` (configuration not stated)?
GLP1R cytotox: -4.2%; PTHR1 ag: -42.5%; GLP1R ag: -2.7%; GLP1R inv ag: -27.4%

What do the screens show for `COc1ccc(CCC(=O)N2CCc3c([nH]c4ccccc34)C2c2ccc(F)cc2)cc1` (configuration not stated)?
GLP1R cytotox: -6.3%; PTHR1 ag: -30.1%; GLP1R inv ag: 10µM*

Results for CCCSc1nc(N2CCOCC2)c2c(c1C#N)CC(C)(C)SC2 ?
GLP1R cytotox: -4.5%; PTHR1 ag: -2.0%; GLP1R ag: -9.5%; GLP1R inv ag: 10µM*

Results for Cn1nccc1C(=O)N1CCC(Cc2ccccc2)CC1 ?
GLP1R cytotox: 7.1%; PTHR1 ag: inconclusive; GLP1R ag: 6.9%; GLP1R inv ag: -40.0%

Results for CCC1CCCCN1C(=O)Cn1c(=O)cc(C(F)(F)F)c2c(C)nn(C)c21 (configuration not stated) ?
GLP1R cytotox: 0.4%; PTHR1 ag: -7.5%; GLP1R inv ag: 10µM*

What do the screens show for `CCN1CCSc2ccc(C(=O)NCc3ccccc3C)cc21`?
GLP1R cytotox: -1.6%; PTHR1 ag: -25.5%; GLP1R ag: -4.1%; GLP1R inv ag: inconclusive

How did CCc1ccc(NC(=O)CN2C(=O)C(c3ccc(Cl)cc3)=NC23CCCCC3)cc1 do in these assays?
GLP1R cytotox: -9.0%; PTHR1 ag: -22.7%; GLP1R inv ag: 11.2µM*

Results for COc1ccc(-c2cc(C)no2)cc1S(=O)(=O)N1CC(C)Oc2ccccc21 (configuration not stated) ?
GLP1R cytotox: -2.8%; PTHR1 ag: -22.9%; GLP1R inv ag: inconclusive

Screening data: PubChem, National Center for Advancing Translational Sciences (NCATS)
